{"source": "PubChem BioAssay AID1259417", "about": "(TB Discovery Research, Infectious Disease Research Institute, 2018)", "test": "M. tuberculosis growth inhibition, HTS (AID 1259417);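 further: bacteria grown with compound for 5 days at 37 °C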", "conditions": "stronger effect = higher value, concentration not given here", "key": {"[1]": {"conditions": "M. tuberculosis DsRed fluorescence growth inhibition"}, "[2]": {"conditions": "M. tuberculosis growth inhibition"}}, "note": "Screen size: about 1,100 compounds; about 760 (69%) were called active. How the calls were made is not given here. So high a share suggests a set chosen from earlier hits. Some of the results follow."}
{"smiles": "OCCOCCNc1nc(Nc2cccc(F)c2)nc2c1cnn2-c1ccccc1", "values": [{"measurement": "inhibition", "setting": "[1]", "value": "-4.23% (inactive)"}, {"measurement": "inhibition", "setting": "[2]", "value": 4.68, "unit": "%"}]}
{"smiles": "Cc1ccc(NC(=O)C(=O)NNC(=O)c2ccco2)cc1Cl", "values": [{"measurement": "inhibition", "setting": "[1]", "value": "6.77% (inactive)"}, {"measurement": "inhibition", "setting": "[2]", "value": 7.85, "unit": "%"}]}
{"smiles": "Cc1cc(C)c(-n2c(O)c(/C=C3\\C=CC=N3)c(=O)[nH]c2=O)c(C)c1", "values": [{"measurement": "inhibition", "setting": "[1]", "value": "97.7% (active)"}, {"measurement": "inhibition", "setting": "[2]", "value": 98.6, "unit": "%"}]}
{"smiles": "O=C(Nc1ccc(-c2nc3ccccc3c(=O)o2)cc1)c1ccccc1I", "values": [{"measurement": "inhibition", "setting": "[1]", "value": "78.1% (active)"}, {"measurement": "inhibition", "setting": "[2]", "value": 85.2, "unit": "%"}]}
{"smiles": "O=C(Nc1nnc(-c2cccs2)o1)c1cccc(C(F)(F)F)c1", "values": [{"measurement": "inhibition", "setting": "[1]", "value": "1.3% (inactive)"}, {"measurement": "inhibition", "setting": "[2]", "value": 6.76, "unit": "%"}]}
{"smiles": "CCOC(=O)COc1ccc2c(=O)c(-c3ccc(OC)cc3)c(C)oc2c1", "values": [{"measurement": "inhibition", "setting": "[1]", "value": "83.6% (active)"}, {"measurement": "inhibition", "setting": "[2]", "value": 94, "unit": "%"}]}
{"smiles": "CCn1c(Sc2ncnc3ccccc23)nc2ccccc21", "values": [{"measurement": "inhibition", "setting": "[1]", "value": "33.7% (active)"}, {"measurement": "inhibition", "setting": "[2]", "value": 57.9, "unit": "%"}]}
{"smiles": "CCOC(=O)c1c(NC(=S)NC2CCN(Cc3ccccc3)CC2)sc(C)c1-c1ccccc1", "values": [{"measurement": "inhibition", "setting": "[1]", "value": "21.1% (inactive)"}, {"measurement": "inhibition", "setting": "[2]", "value": -12.2, "unit": "%"}]}
{"smiles": "Cc1ccc(-c2nsc(SCC(=O)Nc3ccc4c(c3)OCO4)n2)cc1", "values": [{"measurement": "inhibition", "setting": "[1]", "value": "9.75% (inactive)"}, {"measurement": "inhibition", "setting": "[2]", "value": 1.51, "unit": "%"}]}
{"smiles": "CCSc1ccc(C(=O)Nc2nnc(-c3ccco3)o2)cc1", "values": [{"measurement": "inhibition", "setting": "[1]", "value": "83.8% (active)"}, {"measurement": "inhibition", "setting": "[2]", "value": 91.8, "unit": "%"}]}
{"smiles": "CCn1cc(C(=O)O)c(=O)c2cc(F)c(N3CCN(C(=S)Nc4cc(C(F)(F)F)ccc4Cl)CC3)cc21", "values": [{"measurement": "inhibition", "setting": "[1]", "value": "47.9% (active)"}, {"measurement": "inhibition", "setting": "[2]", "value": 61.9, "unit": "%"}]}
{"smiles": "CCOC(=O)Cn1nnc(-c2ccc(OCc3ccccc3C)cc2)n1", "values": [{"measurement": "inhibition", "setting": "[1]", "value": "91.8% (active)"}, {"measurement": "inhibition", "setting": "[2]", "value": 96.9, "unit": "%"}]}
{"smiles": "CCN1CCc2c(sc(NC(=O)c3ccccc3)c2-c2nc3ccccc3s2)C1", "values": [{"measurement": "inhibition", "setting": "[1]", "value": "52.7% (active)"}, {"measurement": "inhibition", "setting": "[2]", "value": 77.8, "unit": "%"}]}
{"smiles": "CN(C)CC1CC(C(C)(C)C)CCC1=O", "note": "(centres undefined)", "values": [{"measurement": "inhibition", "setting": "[1]", "value": "63.9% (active)"}, {"measurement": "inhibition", "setting": "[2]", "value": 85.1, "unit": "%"}]}
{"smiles": "CCOC(=O)c1cnc(-n2nc(C)cc2C)nc1Nc1ccc(OC)cc1", "values": [{"measurement": "inhibition", "setting": "[1]", "value": "54% (active)"}, {"measurement": "inhibition", "setting": "[2]", "value": 30.7, "unit": "%"}]}
{"smiles": "CCOC(=O)COc1ccc(S(=O)(=O)Nc2ccc(C)c(C)c2)cc1", "values": [{"measurement": "inhibition", "setting": "[1]", "value": "-1.13% (inactive)"}, {"measurement": "inhibition", "setting": "[2]", "value": 22, "unit": "%"}]}
{"smiles": "Cc1ccc2c(C)nc(Nc3nc(CSc4nc5ccccc5s4)cc(=O)[nH]3)nc2c1", "values": [{"measurement": "inhibition", "setting": "[1]", "value": "-4.65% (inactive)"}, {"measurement": "inhibition", "setting": "[2]", "value": -12.8, "unit": "%"}]}
